The full data set covers some 7,900 targets. This sample favours those with a hit. About 0.6% of all pairs of compound and target were hits. Values without a mark were called inactive.
Experiments:
Test in all cases: log2 fold change, soluble protein after heating vs DMSO (PISA); higher = thermal stabilisation; K562 cells, 10 uM, 30 min; active = over 0.2 and 3.5 SD of the protein, either way, in both replicates (recomputed)
[1] = compound: CC[C@@H]1C(=O)N(C)c2cnc(Nc3ccc(C(=O)NC4CCN(C)CC4)cc3OC)nc2N1C1CCCC1
In short: (§1)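 For each measurement, 10 μM compound was applied for 30 min to K562 cells at 2×10^6 cells/mL. Aliquots were heated for 3 min across 48°C-58°C, pooled, and extracted in PBS with 0.5% NP-40 at 4°C; the supernatant after 21,000xg for 90 min was soluble protein. This was quantified by TMTpro 16plex LC-MS/MS with channel sums equalised, and thermal stability was reported relative to control samples from duplicates, on a log2 fold-change scale.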

[2] = compound: CC[C@@H]1C(=O)N(C)c2cnc(Nc3ccc(C(=O)N[C@H]4CC[C@H](N5CCN(CC6CC6)CC5)CC4)cc3OC)nc2N1C(C)C [volasertib]
In short: as §1

[3] = compound: CC[C@H](C)N1C=C(C2=C(C=C(C=C21)C3=CN=C(C=C3)N4CCNCC4)C(=O)NCC5=C(C=C(NC5=O)C)C)C
In short: as §1

[4] = compound: CC[C@H](C)[C@@H](C(=O)N[C@@H]([C@@H](C)O)C(=O)N[C@@H](CC(C)C)C(=O)[C@]1(CO1)C)NC(=O)[C@H]([C@@H](C)CC)N(C)C(=O)C [epoxomicin]
In short: as §1

[5] = compound: CCn1c(C(=O)N(C2CC2)C2CC2)cc2c3c(ncn3C)c(Nc3cc(C)n(C)n3)nc21
In short: as §1

[6] = compound: CCn1cc(-c2ccnc3[nH]c(-c4cccc(CN(C)C)c4)cc23)c(-c2ccc(NC(=O)N(C)C)cc2)n1
In short: as §1

[7] = compound: CN(C)CC(=O)Nc1ccc2[nH]c(=O)c3ccccc3c2c1
In short: as §1

[8] = compound: CN(CCOC1=CC=C(C=C1)C[C@H]2C(=O)NC(=O)S2)C3=CC=CC=N3 (racemic) [rosiglitazone]
In short: as §1

[9] = compound: CN1C2=C(C3=C1C(=O)N(N=C3)CC4=CC(=CC=C4)N)SC(=C2)S(=O)C
In short: as §1

[10] = compound: CN1CCC(CNc2ccc3ncc(-c4cccc(OC(F)(F)F)c4)n3n2)CC1
In short: as §1

[11] = compound: CN1CCN(CCOc2cc(OC3CCOCC3)c3c(Nc4c(Cl)ccc5c4OCO5)ncnc3c2)CC1 [saracatinib]
In short: as §1

[12] = compound: CN1CCN(c2nc(C3=C(c4c[nH]c5ccccc45)C(=O)NC3=O)c3ccccc3n2)CC1 [sotrastaurin]
In short: as §1

[13] = compound: CN1CC[C@H](c2c(O)cc(O)c3c(=O)cc(-c4ccccc4Cl)oc23)[C@H](O)C1 [alvocidib]
In short: as §1

[14] = compound: CN1CCc2c(c3ccccc3n2Cc2ccc(C(=O)NO)cc2)C1 [Tubastatin A]
In short: as §1

[15] = compound: CNC(=O)C1=CC=CC=C1NC2=NC(=NC=C2Cl)NC3=C(C=C(C=C3)N4CCOCC4)OC
In short: as §1

[16] = compound: CNC(=O)c1ccc(Nc2ncc(C(F)(F)F)c(NCc3nccnc3N(C)S(C)(=O)=O)n2)cc1 [defactinib]
In short: as §1

[17] = compound: CNCc1ccc(-c2[nH]c3cc(F)cc4c3c2CCNC4=O)cc1 [rucaparib]
In short: as §1

[18] = compound: CNc1nc(-c2ccc3c(N)n[nH]c3c2)cc(N2C[C@@H](C(=O)NC3CCCCC3)CC[C@H]2C)n1
In short: as §1

[19] = compound: COC(=O)N[C@@H](C)CNc1nccc(-c2cn(C(C)C)nc2-c2cc(Cl)cc(NS(C)(=O)=O)c2F)n1 [encorafenib]
In short: as §1

[20] = compound: COC(=O)[C@H](CCSC)NC(=O)C1=C(C=C(C=C1)NC[C@H](CS)N)C2=CC=CC=C2
In short: as §1

UniProt P55786, sequence (P55786 whole entry, looked up): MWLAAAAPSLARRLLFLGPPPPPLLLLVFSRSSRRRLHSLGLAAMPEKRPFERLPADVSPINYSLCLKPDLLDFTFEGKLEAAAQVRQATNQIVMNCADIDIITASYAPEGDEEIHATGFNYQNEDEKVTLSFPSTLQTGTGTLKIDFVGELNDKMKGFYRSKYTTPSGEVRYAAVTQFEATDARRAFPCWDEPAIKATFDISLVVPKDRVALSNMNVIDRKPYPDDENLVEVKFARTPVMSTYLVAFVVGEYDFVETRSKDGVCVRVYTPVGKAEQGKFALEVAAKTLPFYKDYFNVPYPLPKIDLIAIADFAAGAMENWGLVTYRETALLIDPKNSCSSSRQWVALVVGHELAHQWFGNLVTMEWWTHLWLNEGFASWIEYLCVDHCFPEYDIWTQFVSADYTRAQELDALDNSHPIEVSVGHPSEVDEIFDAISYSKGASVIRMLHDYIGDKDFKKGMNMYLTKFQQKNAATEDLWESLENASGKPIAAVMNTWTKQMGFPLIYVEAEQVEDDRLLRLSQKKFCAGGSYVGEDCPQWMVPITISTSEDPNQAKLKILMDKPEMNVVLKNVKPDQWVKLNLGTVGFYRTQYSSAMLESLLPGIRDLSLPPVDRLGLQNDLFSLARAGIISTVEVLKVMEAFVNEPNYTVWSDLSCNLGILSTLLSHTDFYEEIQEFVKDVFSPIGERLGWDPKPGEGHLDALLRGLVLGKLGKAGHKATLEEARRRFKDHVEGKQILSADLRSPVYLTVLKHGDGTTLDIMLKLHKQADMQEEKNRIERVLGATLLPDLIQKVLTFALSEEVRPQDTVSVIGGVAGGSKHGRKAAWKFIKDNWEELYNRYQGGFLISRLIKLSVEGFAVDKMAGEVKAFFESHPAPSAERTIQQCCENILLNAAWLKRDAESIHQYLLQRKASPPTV
UniProt Q16656, sequence (Q16656 whole entry, looked up): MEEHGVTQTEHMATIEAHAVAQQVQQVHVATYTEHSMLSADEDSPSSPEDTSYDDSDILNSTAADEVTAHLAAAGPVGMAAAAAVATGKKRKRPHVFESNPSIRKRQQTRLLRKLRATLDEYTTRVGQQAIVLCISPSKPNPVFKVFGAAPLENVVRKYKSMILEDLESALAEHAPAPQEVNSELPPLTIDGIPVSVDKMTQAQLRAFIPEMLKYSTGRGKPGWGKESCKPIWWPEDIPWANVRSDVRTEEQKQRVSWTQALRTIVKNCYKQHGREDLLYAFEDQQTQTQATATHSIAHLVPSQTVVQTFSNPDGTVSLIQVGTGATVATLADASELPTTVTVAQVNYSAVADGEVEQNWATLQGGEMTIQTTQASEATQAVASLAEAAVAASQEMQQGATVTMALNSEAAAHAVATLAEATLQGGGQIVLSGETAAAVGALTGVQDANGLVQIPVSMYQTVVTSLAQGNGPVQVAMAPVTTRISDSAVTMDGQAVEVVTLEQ
UniProt Q9HBL8, sequence (Q9HBL8 whole entry, looked up): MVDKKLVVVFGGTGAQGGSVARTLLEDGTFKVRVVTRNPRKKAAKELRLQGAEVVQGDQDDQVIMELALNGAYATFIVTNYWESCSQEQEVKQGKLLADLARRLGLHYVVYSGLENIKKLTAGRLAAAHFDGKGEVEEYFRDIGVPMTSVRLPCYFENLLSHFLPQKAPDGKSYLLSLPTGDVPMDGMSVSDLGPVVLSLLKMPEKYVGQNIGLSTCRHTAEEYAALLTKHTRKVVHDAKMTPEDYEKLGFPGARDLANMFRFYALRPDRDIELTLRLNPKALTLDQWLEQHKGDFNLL
UniProt O75251, sequence (O75251 whole entry, looked up): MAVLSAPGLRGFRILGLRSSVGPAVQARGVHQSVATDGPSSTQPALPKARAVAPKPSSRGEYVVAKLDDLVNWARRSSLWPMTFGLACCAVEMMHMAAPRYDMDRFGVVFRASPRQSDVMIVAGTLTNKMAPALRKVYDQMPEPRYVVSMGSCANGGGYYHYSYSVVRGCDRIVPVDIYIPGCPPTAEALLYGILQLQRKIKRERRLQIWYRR
UniProt Q9UI09, sequence (Q9UI09 whole entry, looked up): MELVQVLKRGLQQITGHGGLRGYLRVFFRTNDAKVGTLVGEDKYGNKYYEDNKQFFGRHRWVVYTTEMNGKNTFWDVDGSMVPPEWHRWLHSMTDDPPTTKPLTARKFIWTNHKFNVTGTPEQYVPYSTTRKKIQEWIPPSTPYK
UniProt Q8N6M0, sequence (Q8N6M0 whole entry, looked up): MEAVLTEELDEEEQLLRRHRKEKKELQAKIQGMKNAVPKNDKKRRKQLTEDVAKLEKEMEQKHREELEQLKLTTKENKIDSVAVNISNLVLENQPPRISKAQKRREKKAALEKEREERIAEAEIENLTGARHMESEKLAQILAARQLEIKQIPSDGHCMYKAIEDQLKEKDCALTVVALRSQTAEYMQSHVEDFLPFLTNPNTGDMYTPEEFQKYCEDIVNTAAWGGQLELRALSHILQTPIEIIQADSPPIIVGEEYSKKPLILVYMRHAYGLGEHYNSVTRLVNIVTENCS

Row | Target | log2 fold change [1] | log2 fold change [2] | log2 fold change [3] | log2 fold change [4] | log2 fold change [5] | log2 fold change [6] | log2 fold change [7] | log2 fold change [8] | log2 fold change [9] | log2 fold change [10] | log2 fold change [11] | log2 fold change [12] | log2 fold change [13] | log2 fold change [14] | log2 fold change [15] | log2 fold change [16] | log2 fold change [17] | log2 fold change [18] | log2 fold change [19] | log2 fold change [20]
1 | NMRAL1 (UniProt Q9HBL8) | 0.27 | 0.294 | 0.105 | 0.035 | 0.01 | 0.055 | 0.122 | 0.011 | 0.059 | 0.526 | 0.115 | 0.028 | 0.001 | 0.14 | 0.061 | 0.122 | 0.84 (active) | 0.018 | -0.14 | -0.154
2 | OTUD6B (UniProt Q8N6M0) | -0.163 | -0.435 (active) | 0.036 | 0.094 | -0.032 | -0.055 | 0.066 | 0.09 | -0.019 | -0.137 | -0.009 | -0.035 | -0.147 | -0.007 | -0.008 | -0.138 | 0.019 | 0.001 | 0.122 | -0.055
3 | NDUFS7 (UniProt O75251) | -0.043 | -0.042 | 0.003 | -0.007 | -0.009 | -0.005 | 0.012 | 0.053 | -0.029 | -0.327 (active) | -0.047 | 0.014 | -0.011 | -0.001 | -0.038 | -0.016 | -0.004 | -0.048 | 0.024 | 0.002
4 | MRPL47 (UniProt Q9HD33) | 0.094 | -0.038 | 0.044 | 0.061 | -0.021 | 0.235 | -0.036 | -0.027 | 0.071 | -0.325 | -0.168 | -0.024 | 0.113 | 0.081 | -0.028 | 0.151 | -0.122 | 0.17 | 0.063 | -0.022
5 | NUDT1 (UniProt P36639) | 0.971 (active) | 1.35 (active) | -0.012 | -0.039 | -0.113 | -0.19 | 0.06 | 0.054 | -0.088 | 0.157 | 0.068 | 0.043 | -0.038 | 0.193 | 0.05 | 0.019 | 0.416 | 0.196 | -0.03 | -0.074
6 | NDUFA12 (UniProt Q9UI09) | -0.135 | -0.244 | 0.081 | 0.046 | -0.063 | -0.173 | 0.119 | 0.082 | -0.054 | -0.632 (active) | 0.029 | -0.017 | -0.094 | 0 | -0.027 | -0.037 | -0.061 | 0.031 | 0.05 | -0.018
7 | NPEPPS (UniProt P55786) | -0.005 | -0.023 | 0.079 | -0.022 | 0.082 | -0.102 | 0.007 | 0.046 | -0.098 | -0.141 | -0.013 | 0.108 | -0.077 | 0.012 | -0.082 | -0.004 | 0.013 | 0.075 | -0.032 | 0.231 (active)
8 | NRF1 isoform 4 (UniProt Q16656) | -0.173 | -0.501 (active) | 0.087 | 0.268 | -0.056 | 0.035 | 0.08 | 0.1 | -0.084 | 0.037 | 0.102 | -0.045 | -0.159 | 0.015 | -0.016 | -0.34 (active) | -0.11 | -0.061 | 0.036 | 0.015

Reference: the supplement of paper PMC10849652
